High-throughput results: PubChem BioAssay, National Center for Advancing Translational Sciences (NCATS)
Only some compounds are listed: those with a hit (about 11% of all), similar ones and a draw of the others.
Sfp PPTase inh – qHTS Assay for Inhibitors of Bacillus subtilis Sfp phosphopantetheinyl transferase (PPTase); AID 1490, 2009; 4'-phosphopantetheinyl transferase ffp (Bacillus subtilis), Q9F4F7; 310,000 compounds, 3.5% hits; Potency, µM, inactives show largest response in the series, negative = inhibition, hits mostly inhibitors; Biochemical Sfp PPTase activity, qHTS;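 also: the enzyme is Sfp with the accession as filed and its product quenches rhodamine fluorescence; potency is read from the fitted curve at half-maximal effect; 0% = enzyme reaction without inhibitor and -100% = no enzyme wells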
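Reaction rates are the 30-min fluorescence difference (ex 525, em 598 nm) in wells containing 15 nM Sfp, 5 uM rhodamine-CoA and 12.5 uM BHQ-2-YbbR at pH 7.6 with 10 mM MgCl2.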
Tau fibril ThT – qHTS for Inhibitors of Tau Fibril Formation, Thioflavin T Binding. Microtubule-associated protein tau (Homo sapiens), P10636. 270,000 compounds, 2.1% hits. Potency, µM (doses to about 57.4 µM), for inactives: at the highest dose activity, negative = inhibition, most hits filed as inhibitors. AID 1460, 2008. recombinant tau K18 P301L, heparin-induced fibrillization, ThT fluorescence; also: potency is read from the fitted curve at half-maximal effect; nearly all actives have a fitted effect of over 55% in size
Target sequence (P10636 561-689 P618L limits assumed): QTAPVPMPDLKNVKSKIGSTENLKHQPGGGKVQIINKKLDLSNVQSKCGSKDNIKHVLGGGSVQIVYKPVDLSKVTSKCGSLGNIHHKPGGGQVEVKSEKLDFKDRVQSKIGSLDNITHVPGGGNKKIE
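Tau K18 P301L fragment (15 uM unlabeled plus 0.24 uM Alexa 594-labeled) in 100 mM sodium acetate pH 7 with compound, fibrillization induced by 20 uM heparin for 6 hr at 37 C. Thioflavin T (30 uM) added, fluorescence read after 1 hr (ex 450, em 510 nm).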
FBPA coupling cs – qHTS Assay for Inhibitors of Fructose-1,6-bisphosphate Aldolase from Giardia Lamblia: Coupling assay counterscreen; coupling enzyme system counterscreen, AmpLite Red fluorescence; 290,000 compounds, 0.67% hits; activity change, negative = inhibition, % at 58.2 µM, hits read low; in the data active = activity change below about -30%
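Fluorescence at 525 nm excitation and 598 nm emission measured inhibition of the coupled detection system without aldolase. Compounds (at 57.5 uM final) were preincubated 10 min at room temperature with coupling enzyme reagent before a 20 min substrate/AmpLite Red step.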
Tau fibril FP – qHTS for Inhibitors of Tau Fibril Formation, Fluorescence Polarization. Potency, µM (top dose mostly 57.7 µM), without a hit: at the top dose activity, negative = inhibition, usual class: inhibitors. K18 P301L tau heparin fibrillization, Alexa594 FP, 6 h. Microtubule-associated protein tau (Homo sapiens), P10636. 280,000 compounds, 0.39% hits. AID 1468, 2008; also: potency is read from the fitted curve at half-maximal effect; nearly all actives have a fitted effect of over 55% in size
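Recombinant K18 P301L […], labeled with Alexa 594 at 0.24 uM over 15 uM unlabeled; heparin inducer 20 uM final; 37 C, 6 hr; FP endpoint.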
G9a block – qHTS Assay for Inhibitors of Histone Lysine Methyltransferase G9a. Histone-lysine N-methyltransferase EHMT2 (Homo sapiens), Q96KQ7. G9a H3K9 monomethylation, AlphaScreen, 2 h. Potency, µM (titrated, usually from 102 µM), inactives show at the highest dose activity, negative = inhibition, usual class: inhibitors. 350,000 compounds, 8.8% hits. AID 504332, 2011; also: potency is read from the fitted curve at half-maximal effect; nearly all actives have a fitted effect of over 75% in size
Target sequence (Q96KQ7 913-1193 limits assumed): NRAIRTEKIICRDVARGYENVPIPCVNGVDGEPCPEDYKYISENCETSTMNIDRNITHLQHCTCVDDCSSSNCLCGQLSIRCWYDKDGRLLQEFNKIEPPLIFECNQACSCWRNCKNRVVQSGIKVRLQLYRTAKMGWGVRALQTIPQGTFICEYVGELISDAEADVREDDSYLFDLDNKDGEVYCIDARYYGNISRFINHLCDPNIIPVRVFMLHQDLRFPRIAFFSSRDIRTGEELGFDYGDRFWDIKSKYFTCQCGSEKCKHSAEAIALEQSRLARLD
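Using a bead-based AlphaScreen, monomethylated H3K9 product from 2 h room-temperature reactions (G9a 20 nM, peptide 500 nM, SAM 20 uM) was detected with 0.5 ug/mL rabbit anti-H3K9me1 antibody.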
Tau fluor counter – Counterscreen qHTS for Inhibitors of Tau Fibril Formation, Fluorescence Polarization. tau K18 P301L Alexa594 fluorescence, heparin fibrillization. Potency, µM (series often up to 57.7 µM), inactives show at the top dose activity change, negative = decrease. 280,000 compounds, 0.93% hits; also: potency is read from the fitted curve at half-maximal effect; nearly all actives have a fitted effect of over 55% in size
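Human tau K18 P301L (15 uM unlabeled, 0.24 uM Alexa 594-labeled) in 100 mM sodium acetate pH 7 with 20 uM heparin, 6 hr at 37 C. ThT 30 uM added, 1 hr ambient; Alexa 594 FP and total fluorescence read at 555/632 nm.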
* marks the source's active call; other numbers are inactive results; ? = inconclusive; · = no result given; [ ] = dose if it differs, or a comment. Unless noted, calls follow the shape of the dose curve; as a rule, active = well fitted curve in the direction sought with a large enough effect; inconclusive = small, poorly fitted or top-dose-only effect, or another doubt; inactive = no such curve, though single readings can be large; an effect the other way counts as inactive or inconclusive. Unless noted, % is scaled to controls: 0 for no effect and ±100 for the full control effect.

SMILES | Sfp PPTase inh | Tau fibril ThT | FBPA coupling cs | Tau fibril FP | G9a block | Tau fluor counter
COC(=O)c1ccccc1NC(=O)CCCn1c(=O)c2cccn2c2cccnc21 | · | -5% | · | -6% | -29%[59 µM] | -10%
CC(C)Cn1c(-c2ccc(S(=O)(=O)N3CCCC3)cc2)csc1=Nc1ccccc1 | · | -13% | · | 5% | 8.9µM* | -30%
Cc1ccc(-c2[nH]c3ccccc3c2SCCNC(=O)c2cc3ccccc3oc2=O)cc1 | 5% | ? | 1 | -9% | ? | 8.9µM*[quencher]
CCCCC[C@H](O)/C=C/[C@H]1[C@H](O)CC(O)[C@@H]1C/C=C\CCCC(=O)O (stereo partly specified) | 24% | -4% | · | -1% | 38%[59 µM] | -3%
CCCCCCCc1nc2sc3c(c2c(=O)n1N)CC(C)(C)OC3 | 7% | 4% | -2 | -2% | -9% | 2%
O=C(CSc1nnc(Cc2cccs2)n1C1CC1)NC1CCS(=O)(=O)C1 (stereo unspecified) | · | · | · | · | 0%[2.33 µM] | ·
Cc1cccc2cc(CN(CC3CCCO3)C(=S)NCc3ccco3)c(=O)[nH]c12 (stereo unspecified) | 50µM* | -7% | -2 | -13% | -6%[59 µM] | -12%
Cc1cc2c(cc3c(SCc4ccc(Cl)cc4)nncn32)o1 | · | ? | · | -3% | -46%[59 µM] | -26%
O=C(Nc1nccs1)c1ncc(Cl)c(Cl)c1Cl | -6% | · | -1 | · | 45µM* | ·
Cc1ccc(N(CC(=O)N2CCCC2)S(C)(=O)=O)c(C)c1 | 21% | · | 1 | · | 32% | ·
O=C(CCN1C(=O)c2ccccc2C1=O)N1CCN(Cc2ccc(Cl)cc2Cl)CC1 | -5% | ? | 0 | 5% | 40µM* | 3%
Cc1oc(C(=O)O)cc1COc1cccc2ccccc12 | 15% | · | 8 | · | ? | ·
COCCn1c(C)cc(C2=NNC(=Nc3ccccc3F)SC2)c1C | 35µM* | ? | -6 | -5% | 7.9µM* | -23%
Cn1ncc(Cl)c1C(=O)N/N=C/c1ccccn1 | ? | 3% | -53* | -1% | 61%[59 µM] | 4%
CCc1ccc(-n2nc(CO)c(C(=O)NCc3ccccc3Cl)n2)cc1 | · | -15% | · | -6% | 10%[59 µM] | -8%
Cc1ccccc1Nc1c(-c2ccc(N3CCOCC3)cc2)nc2ccccn12 | · | ? | · | 7% | 16µM* | ?
COCCCNC(=O)/C=C/c1ccc(Cl)cc1Cl | 5% | 3% | 2 | 2% | 2%[0.501 µM] | 6%
COc1ccccc1NS(=O)(=O)c1cc(NC(=O)C(C)C)ccc1N1CCCCC1 | 40µM* | -6% | 0 | -8% | 8.9µM* | -30%
COc1cc2nc(NCc3ccccc3)n3nc(-c4ccccc4)nc3c2cc1OC | · | -3% | · | 1% | 0%[59 µM] | -14%
Fc1ccc(Nc2nc(NCc3ccco3)c3ccccc3n2)cc1 | 13µM* | ? | 0 | ? | · | ?
Nc1ccc(-c2nc3ccc(-c4nc5ccc(N)cc5[nH]4)cc3[nH]2)cc1 | ? | 13µM* | 1 | 10% | 22µM* | 13µM*[quencher]
Cn1cnnc1SCC(=O)Nc1ccccc1Oc1ccccc1 | -6% | -4% | 0 | 5% | 23% | 4%
N#C/C(=C(/O)CSc1ccccn1)c1nc2ccccc2s1 | -4% | ? | 10 | 5% | 45µM* | -15%
CC1=NN(c2ccccc2)C(=O)/C1=C/N(C)C | -3% | -9% | -17 | -12% | · | -5%
